According to PubChem BioAssay AID1159580 (chemical genetic matrix, 2015):
About 2,000 (36%) of roughly 5,500 compounds were called active. Another 18% or so got no clear call; they are omitted. Cut-off read from the data, not from the text of the source: active = normalized growth mostly below about 0.91 (no sharp cut-off); inconclusive = no clear call, values can overlap the other calls; inactive = mostly above about 0.92. The list shows a part of the results.

Assay: chemical genetic growth profiling, strain panel (AID 1159580);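 note: tested at 20 µM; growth read once vehicle control cultures reached saturation at 30 °C; 1 = growth at the plate median or of vehicle wells; lower values mean less growth of the strain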
Conditions: growth OD
[1] = S. cerevisiae deletion strains, locus YBR229C, strain ROT2, stronger effect = lower value
[2] = S. cerevisiae deletion strains, locus YDL101C, strain DUN1, stronger effect = lower value
[3] = S. cerevisiae deletion strains, locus YDR150W, strain NUM1, stronger effect = lower value
[4] = S. cerevisiae deletion strains, locus YEL061C, strain CIN8, stronger effect = lower value
[5] = S. cerevisiae deletion strains, locus YGR078C, strain PAC10, stronger effect = lower value
[6] = S. cerevisiae deletion strains, locus YHR030C, strain SLT2, stronger effect = lower value
[7] = S. cerevisiae deletion strains, locus YJR043C, strain POL32, stronger effect = lower value
[8] = S. cerevisiae deletion strains, locus YJR075W, strain HOC1, stronger effect = lower value
[9] = S. cerevisiae deletion strains, locus YLR039C, strain RIC1, stronger effect = lower value
[10] = S. cerevisiae deletion strains, locus YLR262C, strain YPT6, stronger effect = lower value
[11] = S. cerevisiae deletion strains, locus YMR307W, strain GAS1, stronger effect = lower value
[12] = S. cerevisiae deletion strains, locus YNL322C, strain KRE1, stronger effect = lower value
[13] = S. cerevisiae deletion strains, locus YOL006C, strain TOP1, stronger effect = lower value
[14] = S. cerevisiae deletion strains, locus YPL241C, strain CIN2, stronger effect = lower value

Measured: normalized growth

Cc1cccc(C)c1NC(=O)C(C)Oc1ccc(Cl)cc1Cl (stereo not drawn)
inactive: S. cerevisiae deletion strains, locus YAL013W, strain DEP1, stronger effect = lower value 1.01 | [1] 1 | [2] 1.01 | [3] 1.02 | [4] 0.996 | [5] 1 | [6] 0.989 | S. cerevisiae deletion strains, locus YHR087W, strain rtc3, stronger effect = lower value 1.01 | S. cerevisiae deletion strains, locus YJL187C, strain SWE1, stronger effect = lower value 1.01 | [7] 1 | [8] 0.998 | S. cerevisiae deletion strains, locus YKL190W, strain CNB1, stronger effect = lower value 0.999 | [9] 0.961 | S. cerevisiae deletion strains, locus YLR058C, strain SHM2 (second series), stronger effect = lower value 0.997 | S. cerevisiae deletion strains, locus YLR085C, strain ARP6, stronger effect = lower value 1.02 | [10] 0.963 | S. cerevisiae deletion strains, locus YML094W, strain GIM5, stronger effect = lower value 1.09 | S. cerevisiae deletion strains, locus YMR219W, strain ESC1, stronger effect = lower value 1.01 | S. cerevisiae deletion strains, locus YMR263W, strain SAP30, stronger effect = lower value 1 | [11] 0.929 | S. cerevisiae deletion strains, locus YNL153C, strain GIM3, stronger effect = lower value 1.02 | S. cerevisiae deletion strains, locus YNL298W, strain CLA4 (second series), stronger effect = lower value 1.02 | [12] 1 | S. cerevisiae deletion strains, locus YNR030W, strain Alg12, stronger effect = lower value 1.01 | [13] 1.04 | S. cerevisiae deletion strains, locus YPL055C, strain LGE1, stronger effect = lower value 1.04 | [14] 1.05 | S. cerevisiae deletion strains, locus YPR135W, strain CTF4, stronger effect = lower value 1.01 | S. cerevisiae strains, strain wild type, stronger effect = lower value 0.995

CC(C)(OC(=O)c1ccccc1)[C@@H]1Cc2cc3ccc(=O)oc3cc2O1
active: S. cerevisiae deletion strains, locus YDR162C, strain NBP2, stronger effect = lower value 0.834 | S. cerevisiae deletion strains, locus YLR418C, strain cdc73, stronger effect = lower value 0.828 | S. cerevisiae deletion strains, locus YOR184W, strain ser1, stronger effect = lower value 0.861
inactive: S. cerevisiae deletion strains, locus YBR021W, strain FUR4, stronger effect = lower value 0.939 | [1] 0.986 | S. cerevisiae deletion strains, locus YCL029C, strain bik1, stronger effect = lower value 1.01 | S. cerevisiae deletion strains, locus YDL035C, strain GPR1, stronger effect = lower value 0.927 | S. cerevisiae deletion strains, locus YDL074C, strain BRE1, stronger effect = lower value 0.95 | [2] 0.975 | S. cerevisiae deletion strains, locus YDL185W, strain tfp1, stronger effect = lower value 0.956 | S. cerevisiae deletion strains, locus YDL192W, strain arf1, stronger effect = lower value 0.982 | S. cerevisiae deletion strains, locus YDR101C, strain arx1, stronger effect = lower value 0.975 | [3] 0.989 | S. cerevisiae deletion strains, locus YDR318W, strain mcm21, stronger effect = lower value 0.954 | S. cerevisiae deletion strains, locus YDR388W, stronger effect = lower value 0.994 | S. cerevisiae deletion strains, locus YDR502C, strain sam2, stronger effect = lower value 0.956 | [4] 0.992 | S. cerevisiae deletion strains, locus YER110C, stronger effect = lower value 0.973 | S. cerevisiae deletion strains, locus YER155C, strain BEM2, stronger effect = lower value 0.999 | S. cerevisiae deletion strains, locus YER167W, strain BCK2, stronger effect = lower value 0.991 | S. cerevisiae deletion strains, locus YGL078C, strain dbp3, stronger effect = lower value 0.957 | S. cerevisiae deletion strains, locus YGL086W, strain mad1, stronger effect = lower value 0.987 | S. cerevisiae deletion strains, locus YGL248W, strain PDE1, stronger effect = lower value 0.94 | [5] 0.945 | S. cerevisiae deletion strains, locus YGR135W, strain pre9, stronger effect = lower value 0.951 | S. cerevisiae deletion strains, locus YGR229C, strain SMI1, stronger effect = lower value 0.885 | S. cerevisiae deletion strains, locus YGR252W, strain gcn5, stronger effect = lower value 0.805 | [6] 0.989 | S. cerevisiae deletion strains, locus YHR079C, strain IRE1 (second series), stronger effect = lower value 1 | S. cerevisiae deletion strains, locus YHR094C, strain hxt1, stronger effect = lower value 1 | S. cerevisiae deletion strains, locus YHR129C, strain ARP1, stronger effect = lower value 0.989 | S. cerevisiae deletion strains, locus YHR200W, strain rpn10, stronger effect = lower value 0.976 | S. cerevisiae deletion strains, locus YIL066C, strain RNR3, stronger effect = lower value 0.927 | S. cerevisiae deletion strains, locus YIL073C, strain SPO22, stronger effect = lower value 0.945 | S. cerevisiae deletion strains, locus YIL125W, strain kgd1, stronger effect = lower value 1 | S. cerevisiae deletion strains, locus YIR030C, strain dcg1, stronger effect = lower value 0.988 | S. cerevisiae deletion strains, locus YJL095W, strain BCK1, stronger effect = lower value 0.89 | S. cerevisiae deletion strains, locus YJL134W, strain LCB3, stronger effect = lower value 0.989 | S. cerevisiae deletion strains, locus YJL168C, strain set2, stronger effect = lower value 0.983 | S. cerevisiae deletion strains, locus YJL187C, strain SWE1 (second series), stronger effect = lower value 0.958 | [7] 0.978 | [8] 0.976 | S. cerevisiae deletion strains, locus YKL009W, strain mrt4, stronger effect = lower value 0.958 | S. cerevisiae deletion strains, locus YKL068W, stronger effect = lower value 0.992 | S. cerevisiae deletion strains, locus YKL085W, strain MDH1 (second series), stronger effect = lower value 1 | S. cerevisiae deletion strains, locus YKL085W, strain MDH1, stronger effect = lower value 1 | S. cerevisiae deletion strains, locus YKR001C, strain vps1, stronger effect = lower value 0.997 | [9] 1.05 | S. cerevisiae deletion strains, locus YLR058C, strain SHM2, stronger effect = lower value 0.975 | S. cerevisiae deletion strains, locus YLR102C, strain apc9, stronger effect = lower value 0.984 | [10] 1.02 | S. cerevisiae deletion strains, locus YLR268W, strain sec22, stronger effect = lower value 0.977 | S. cerevisiae deletion strains, locus YLR330W, strain CHS5, stronger effect = lower value 0.976 | S. cerevisiae deletion strains, locus YLR342W, strain FKS1 (second series), stronger effect = lower value 1.01 | S. cerevisiae deletion strains, locus YLR371W, strain rom2, stronger effect = lower value 0.994 | S. cerevisiae deletion strains, locus YML016C, strain PPZ1, stronger effect = lower value 0.982 | S. cerevisiae deletion strains, locus YML032C, strain rad52, stronger effect = lower value 0.97 | S. cerevisiae deletion strains, locus YML124C, strain tub3, stronger effect = lower value 0.974 | S. cerevisiae deletion strains, locus YMR078C, strain ctf18, stronger effect = lower value 0.976 | S. cerevisiae deletion strains, locus YMR223W, strain ubp8, stronger effect = lower value 0.945 | [11] 0.895 | S. cerevisiae deletion strains, locus YNL067W, strain RPL9B, stronger effect = lower value 0.96 | S. cerevisiae deletion strains, locus YNL128W, strain TEP1, stronger effect = lower value 0.981 | S. cerevisiae deletion strains, locus YNL233W, strain BNI4, stronger effect = lower value 0.968 | S. cerevisiae deletion strains, locus YNL250W, strain rad50, stronger effect = lower value 0.991 | S. cerevisiae deletion strains, locus YNL271C, strain bni1, stronger effect = lower value 0.938 | S. cerevisiae deletion strains, locus YNL298W, strain CLA4, stronger effect = lower value 0.942 | S. cerevisiae deletion strains, locus YNL307C, strain MCK1, stronger effect = lower value 0.975 | [12] 0.984 | S. cerevisiae deletion strains, locus YNR052C, strain pop2, stronger effect = lower value 0.983 | [13] 0.761 | S. cerevisiae deletion strains, locus YOL012C, strain htz1 1.01 | S. cerevisiae deletion strains, locus YOL147C, strain pex11, stronger effect = lower value 0.986 | S. cerevisiae deletion strains, locus YOR061W, strain CKA2, stronger effect = lower value 0.976 | S. cerevisiae deletion strains, locus YOR069W, strain VPS5, stronger effect = lower value 0.983 | S. cerevisiae deletion strains, locus YOR136W, strain idh2, stronger effect = lower value 0.987 | S. cerevisiae deletion strains, locus YOR144C, strain elg1, stronger effect = lower value 0.973 | S. cerevisiae deletion strains, locus YOR316C, strain cot1, stronger effect = lower value 0.976 | [14] 0.982 | S. cerevisiae deletion strains, locus YPR119W, strain clb2, stronger effect = lower value 0.993 | S. cerevisiae deletion strains, locus YPR141C, strain kar3, stronger effect = lower value 0.995 | S. cerevisiae deletion strains, locus YPR163C, strain tif3, stronger effect = lower value 0.973 | S. cerevisiae deletion strains, locus YPR167C, strain met16, stronger effect = lower value 0.98 | S. cerevisiae deletion strains, strain wtn01, stronger effect = lower value 0.986
